# In PubChem BioAssay (NCI):
# About 79,000 compounds went through this panel and 15% of them were active in at least one assay; those are over-represented in the sample as a whole. Unmarked numbers belong to inactive results. The source made the active and inactive calls. Rule as the data show it: active = growth inhibition above about 70%; inactive = the rest.
# Test: NCI Yeast Anticancer Drug Screen. Data for the cln2 rad14 strain (AID 165);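 also: 0% = growth equal to vehicle treated cultures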
# Conditions: S. cerevisiae cln2 rad14 strain, at 50.0 µM, hits give high values
# In short: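 Test compounds were added to cln2 rad14 yeast cultures; inhibition of growth was then determined by comparison with vehicle treatment.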
row,SMILES,growth inhibition
1,COC(=O)C1(Br)c2ccccc2-c2ccccc21,-22.4%
2,Cc1ccc(S(=O)(=O)OC(c2ccccc2)c2ccccc2)cc1,-17.4%
3,O=C1OC(c2ccccc2)=N/C1=C/c1c(-c2ccccc2)c(-c2ccccc2)c2n1CCC2,25.5%
4,O=NN(C(=O)NCCCl)c1[nH]c(=O)ncc1Br,-25.4%
5,O=C(OCc1ccccc1CN1CCCC1)c1ccc([N+](=O)[O-])cc1Cl,-52.7%
6,CCO/C=C1/N=C(Cc2ccccc2)OC1=O,23.4%

# Test: NCI Yeast Anticancer Drug Screen. Data for the bub3 strain (AID 167)
# Conditions: S. cerevisiae bub3 mutant strain, at 50.0 µM, hits give high values
# In short: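 Whole-cell yeast assay. The mutant strain was incubated with compounds, and growth inhibition was determined by comparison with vehicle-treated cells.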
row,SMILES,growth inhibition
1,ON1c2ccccc2-c2ccccc2C1(c1ccccc1)c1ccccc1,71.5% (active)
2,O=C(OCc1ccccc1)c1ccccc1O,22.8%
3,C=CCCCCCCCCC(=O)OC,-5.1%
4,CC(=O)c1c(C)cc(C)nc1C,30.6%
5,Cc1cccc(CCSCCc2cccc(C)[n+]2[O-])[n+]1[O-],0.8%
6,CCCNc1nc(N)[nH]c(=O)c1NC=O,-15%
7,C(=C\c1cc(-c2cc(/C=C/c3ccccc3)[nH]n2)n[nH]1)/c1ccccc1,-8%
8,C=CCCCCCCCCC(=O)Nc1cc2c3c(c1)CCCN3CCC2,10.6%
9,O=C1C=Cc2ccccc2/C1=C/c1nc(-c2ccc(Cl)cc2)oc1O,6.9%
10,COn1c(-c2ccccc2)nc2c1C(=O)N(C)CN2C,-6.9%
11,CCCCCCCC[N+](C)([O-])CCCCCC[N+](C)([O-])CCCCCCCC (stereo unspecified),5.85%
12,O=C(NI1OC(=O)c2ccccc21)c1ccc(Cl)cc1,-33.6%
13,COc1ccc(N=Cc2ccc([N+](=O)[O-])cc2)cc1,9.9%
14,Cc1c(Cl)cccc1NC(=O)OC/C=C/c1ccccc1,5.6%
15,COc1ccc(/C=C2\CCN=C2c2ccccc2)cc1OC,4.4%
16,Cc1[nH]c2ccccc2c1-c1cc(-c2cc(-c3c(C)[nH]c4ccccc34)nc(N)n2)nc(N)n1,-11.3%
17,CN(C)C=N[C@@H](C(=O)O)c1ccccc1,-4.95%
18,CCCCN=C(C)CC(=O)CC(=O)c1ccccc1,22.4%
19,COc1ccc2c(c1OC)C(=O)OC2(O)C1=NCCc2cc3c(cc21)OCO3 (stereo unspecified),4.05%
20,Cc1ccc(NC(=O)CCSC(=O)Nc2ccc(C)cc2)cc1,8.1%

row,SMILES,growth inhibition
1,Clc1ccc(-c2ccncc2)cc1,13.1%
2,COc1ccc(/C=C2\N=C(c3ccc(N)cc3)OC2=O)cc1OC,10.3%
3,COc1ccc(/C=N/NC(=O)O)cc1,-32.5%
4,Oc1cccc2nc3cc(CN4CCOCC4)c(CN4CCOCC4)cc3nc12,-26.1%
5,CCC(=O)NCCc1ccccc1,-5.8%
6,N=C(CNC(=O)OCc1ccccc1)N1CCCC1C(=O)O (stereo unspecified),-1.8%
7,Clc1ccc(SCSc2ccc(Cl)cc2)cc1,6.45%
8,COc1ccc(C(=O)Nc2ccccc2C#N)cc1,1.55%
9,O=C(NN1C(=O)C(Cl)C1c1ccccc1Cl)c1ccccc1O (stereo unspecified),-21%
10,Cc1ccc(C)c(N2C(=O)C(=O)C(c3nc4ccccc4o3)/C(=N/N)C2=O)c1 (stereo unspecified),5.25%
11,C#Cc1cccc(N=Cc2cc(Cl)cc(C)c2O)c1,37.7%
12,CC1=CCC(=O)[C@]2(C)C(CC(=O)O)[C@]3(C)C4=C(C)C(c5ccoc5)C[C@@H]4O[C@@H]3[C@H](O)[C@@H]12 (stereo partly specified),-1.2%
13,Cc1[nH]c2c(O)ccc(O)c2c1C,-8%
14,CCOC(=O)/C(=C\c1c(C)[nH]c2ccccc12)P(=O)(OCC)OCC,-8.95%
15,COC(=O)C1(Br)c2ccccc2-c2ccccc21,8.5%
16,Cc1ccc(S(=O)(=O)OC(c2ccccc2)c2ccccc2)cc1,0%
17,O=C1OC(c2ccccc2)=N/C1=C/c1c(-c2ccccc2)c(-c2ccccc2)c2n1CCC2,-4.45%
18,O=NN(C(=O)NCCCl)c1[nH]c(=O)ncc1Br,-7.95%
19,O=C(OCc1ccccc1CN1CCCC1)c1ccc([N+](=O)[O-])cc1Cl,-0.9%
20,CCO/C=C1/N=C(Cc2ccccc2)OC1=O,3.65%
